The record followed here is PubChem BioAssay AID1745848 (National Center for Advancing Translational Sciences (NCATS), 2022).

Among all 2,100 compounds or so, about 940 (45%) were called active. About 48% were inconclusive and are not listed. The call rests on the fitted dose curve; in most records, active means well fitted inhibition curve with a large enough effect; inconclusive means small, poorly fitted or top-dose-only effect; inactive means no such curve, though single readings can be large or run the other way. So high a share suggests a set chosen from earlier hits. The list shows a part of the results.
Potency means the concentration at half of the fitted maximal effect.

The assay in a line: Confirmatory qHTS for Inhibitors of ATXN expression. Further: nearly all actives have a fitted effect of over 65% in size.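 On activity change, negative = inhibition: 0% = DMSO vehicle wells and -100% = medium-only wells without cells.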 To be noted: ATXN2-luciferase reporter cells, luminescence, 24 h; series mostly up to 11.5 µM; activity change, negative = inhibition: at the top concentration. The method, boiled down:
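Cells carrying ATXN2-luciferase reporter exposed 24 h at 37 C to compound. Viability then read by CellTiter-Fluor (25 uM GF-AFC, 30 min), followed by SteadyGlo luminescence; medium-only wells set 100% inhibition.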
Background: In qHTS, concentration-response curves come from the screen itself.
In the case of `CC(=O)c1cccc(NC(=O)C2Cc3c(-c4cccc(C(C)=O)c4)ccnc3O2)c1` (stereo not drawn), the “activity change, negative = inhibition” value was -14.3% (inactive). For `CCC(CC)C(=O)c1c[nH]c(C(=O)NCc2ccccn2)c1`, the “activity change, negative = inhibition” value was -10.4% [at 57.5 µM] (inactive). Same read-out and setting: the result for `Cc1cc(C)nc(NNS(=O)(=O)c2ccc(F)c(Cl)c2)n1` reads -3.25% (inactive). On to `CC(=O)c1cccc(-c2csc3ncnc(Sc4nnnn4C)c23)c1`, for which the Potency was 11.2 µM (active).

`Cc1[nH]n(-c2ccccc2)c(=O)c1/C=N/NC(=O)c1ccccc1F`: the Potency was 4.47 µM (active). `COc1ccc(CC(=O)N/N=C(\C)c2ccccn2)cc1`: the Potency is 11.2 µM (active). Same read-out and setting: the figure for `CC(=O)Nc1ccc(NC2=Nc3ccccc3N3C2=Nc2c(c(C)nn2-c2ccccc2)C3c2ccccc2)cc1` (stereo not drawn) is 1.26 µM (active); for `CCn1c(C)nc2cc(C(=O)N/N=C(\C)c3ccc(OC)cc3O)ccc21` it is 15.8 µM (active). Still for that read-out and setting: the result for `CC(C)CC(=O)NC(c1cccs1)c1ccc2cccnc2c1O` (stereo not drawn) reads 0.398 µM (active); that for `COc1ccc(/C=N/Nc2cc(N3CCCC3)nc(N3CCCC3)n2)cc1`, 3.16 µM (active). For `CCN1CCN(C(c2ccc(C(F)(F)F)cc2)c2ccc3cccnc3c2O)CC1` (stereo not drawn), the Potency is 3.55 µM (active). Still for that read-out and setting: the figure for `Cc1cc(C)cc(NC(=O)c2ccc([N+](=O)[O-])o2)c1` is 2.82 µM (active); for `COc1ccc(CC2C(=O)NC(C)C(=O)N(C)C3Cc4ccc(cc4)Oc4cc(ccc4O)CC(C(=O)NC(C)C(=O)NC(C)C(=O)N2C)N(C)C3=O)cc1` (stereo not drawn) it is 0.251 µM (active); for `Cc1ccc(C)c(S(=O)(=O)N2CCN(c3ncnc4sccc34)CC2)c1` it is 0.631 µM (active).

Regarding `Cc1ccc(C)c(S(=O)(=O)N2CCN(Cc3ccc(O)c4ncccc34)CC2)c1`, the Potency was 3.16 µM (active).

As to `COc1ccccc1C(CCNCc1ccccc1)c1ccc(OC(C)C)cc1` (stereo not drawn), the Potency is 3.98 µM (active). In the case of `NC(=Nc1nc(-c2ccccn2)cc2ccccc12)c1ccccn1`, the Potency is 0.0562 µM (active).

With `CCc1ccccc1OCC(=O)Nc1nc(-c2cccnc2)cs1`, the Potency was 14.1 µM (active). Still for that read-out and setting: the result for `COc1ccc(Cl)cc1C(Nc1cccnc1)c1ccc2cccnc2c1O` (stereo not drawn) reads 12.6 µM (active); that for `COc1cccc(/C=N/NC(=O)c2ccc(=O)n(C)c2)c1O`, 15.8 µM (active). For the compound `Oc1ccc2ccccc2c1/C=C/c1ccc2c(Br)cc(Br)c(O)c2n1`, the Potency was 12.6 µM (active). On the same count and under the same terms, the figure for `COc1cc(CC(=O)Nc2nc(-c3ccc(F)c(F)c3)cs2)cc(OC)c1OC` is 3.98 µM (active). On to `CCN1CCN(c2ccc(S(=O)(=O)N3CCCCC3)cc2NC(=O)c2ccc([N+](=O)[O-])s2)CC1`, for which the Potency was 3.16 µM (active). The same measure, in the same setting: the result for `O=C(Nc1ccc(Cl)cc1)Nc1nc(-c2sccc2Br)cs1` reads 6.31 µM (active); that for `Cc1cc2oc3ccc(NCCC4CCCN4C)cc3c(=O)c2cc1C` (stereo not drawn), 31.6 µM (active). Regarding `OC(CN1CCCCC1)Cn1c2ccc(Cl)cc2c2cc(Cl)ccc21` (stereo not drawn), the Potency is 3.16 µM (active). The same measure, in the same setting: the figure for `Cn1nnnc1Sc1ncnc2scc(-c3ccc[nH]3)c12` is 28.2 µM (active).

For `C/C(=N\OCC(=O)N/N=C/c1ccccc1O)c1cccs1`, the Potency is 12.6 µM (active). Still for that read-out and setting: the result for `CCCC(=O)NC(c1ccc(C(C)C)cc1)c1ccc2cccnc2c1O` (stereo not drawn) reads 0.178 µM (active); that for `Cn1c(NCCN2CCCC2)nc2cc(-c3ccsc3)sc2c1=O`, 28.2 µM (active); that for `CCn1cc(C(=O)NCc2cccc(F)c2)c(=O)c2cc(F)c(N3CCN(C(=O)c4ccco4)CC3)cc21`, 15.8 µM (active). Same read-out and setting: the result for `Cc1cccc(/C=C/C(=O)c2ccc([N+](=O)[O-])o2)c1` reads 3.16 µM (active); that for `COc1ccc(/C=N/NC(=O)c2cccc([N+](=O)[O-])c2)c2ccccc12`, 3.16 µM (active); that for `COc1cc([N+](=O)[O-])cc(/C=N/NC(=O)c2ccc(NC(=O)c3ccc(C)cc3)cc2)c1O`, 1.41 µM (active). On the same count and under the same terms, the result for `Nc1ccc(Oc2ccccc2-c2ccccc2)cc1` reads 2 µM (active). As for `COC(=O)[C@H]1C[C@H](OC(=O)NC2CC2)[C@@]2(O)CN(S(=O)(=O)c3ccc(C)cc3)CC2[C@H]1C(=O)OC` (stereo partly drawn), the “activity change, negative = inhibition” value is 11.1% (inactive). As for `O=C(N/N=C/c1cc(Br)cc(Br)c1O)c1ccncc1`, the Potency is 2.82 µM (active). On the same count and under the same terms, the result for `O=C(NCc1ccccc1)C1=C[C@@H](c2csc3ccccc23)C[C@@H](OCCCCO)O1` reads 3.55 µM (active); that for `Cc1cc(NC(=O)CSc2nc3c(sc4ccccc43)c(=O)n2CCCN2CCOCC2)n[nH]1`, 1.58 µM (active). The same measure, in the same setting: the result for `O=C(CCCOc1ccc(Cl)cc1Cl)N/N=C/c1ccccc1O` reads 2.82 µM (active); that for `CCCn1ncc(CN2CCC(C(=O)Nc3cccc(-c4cccc(F)c4)c3)CC2)c1C`, 28.2 µM (active). Same read-out and setting: the result for `COc1ccc(-c2csc(N(CCCN3CCOCC3)C(=O)c3ccco3)n2)cc1` reads 3.16 µM (active).

`COC(=O)c1ccc(/C=C2/SC(=S)N(CCCC(=O)Nc3ccccn3)C2=O)cc1`: the Potency was 14.1 µM (active). For `O=C(N/N=C/c1cc(Br)ccc1O)c1ccncc1`, the Potency is 0.794 µM (active). On to `COc1ccc(/C=N/NC(=O)c2nc(-c3ccccc3)n(-c3ccccc3)n2)c(O)c1`, for which the Potency was 3.98 µM (active). As to `COC(=O)c1ccccc1S(=O)(=O)NNC(=O)Nc1ccccc1`, the “activity change, negative = inhibition” value was -24.3% (inactive). On to `COc1cc2c3nnc(-c4ccc(F)cc4)c-3cn(Cc3ccccc3F)c2cc1OC`, for which the Potency is 2 µM (active). `O=C(C(Br)=Cc1ccccc1)c1ccccc1`: the Potency was 10 µM (active).

With `Cc1cc(OCC(=O)NC(C)c2ccccc2)ccc1[N+](=O)[O-]` (stereo not drawn), the “activity change, negative = inhibition” value is -13.6% (inactive). As for `COc1ccccc1-c1cc(NC=O)c2ncc(-c3ccc(F)cc3)n2c1`, the Potency is 22.4 µM (active). In the case of `Cc1cc(C)c(S(=O)(=O)/N=C2\C=C(Nc3ccc(C(=O)O)cc3)C(=O)c3ccccc32)c(C)c1`, the Potency is 1.78 µM (active). Turning to `Cc1cc(Nc2cccc([N+](=O)[O-])c2)n2c(nc3ccccc32)c1C#N`, the Potency is 1.12 µM (active). For the compound `N#Cc1c(NCCN)nc(-c2ccco2)c2c1CCCC2`, the Potency was 25.1 µM (active). Still for that read-out and setting: the result for `CCSc1nc2ccccc2n1C(=O)/C=C\c1ccc(OC)c(OC)c1` reads 8.91 µM (active); that for `Cc1ncc(CO)c(/C=N/Nc2ccc(C(F)(F)F)cn2)c1O`, 3.55 µM (active). The same measure, in the same setting: the result for `COc1cc([C@@H]2c3cc4c(cc3[C@@H](O[C@@H]3O[C@@H]5CO[C@@H](C)O[C@H]5[C@H](O)[C@H]3O)[C@H]3COC(=O)[C@H]23)OCO4)cc(OC)c1O` reads 0.631 µM (active); that for `O=C(NN=Cc1ccc(O)cc1O)c1ccccc1NS(=O)(=O)c1cccs1`, 2.82 µM (active). As for `OC(c1ccccc1)(c1nc(/C=C/c2ccc(C(F)(F)F)cc2)cs1)C(F)(F)F` (stereo not drawn), the Potency is 35.5 µM (active). The same measure, in the same setting: the result for `CC(=O)N1c2ccc(S(=O)(=O)N3CCC(C(=O)Nc4cccc(C(F)(F)F)c4)CC3)cc2CC1C` (stereo not drawn) reads 14.1 µM (active); that for `CCC(=O)NC(c1ccco1)c1cc(Cl)c2cccnc2c1O` (stereo not drawn), 2.82 µM (active). With `CCc1nc2ccc(C(=O)NCCOc3ccc(OC)cc3)cn2c1N(CCC(C)C)CCN(C)C`, the Potency is 3.98 µM (active). Same read-out and setting: the figure for `O=C(Nc1ccccc1C(=O)Nc1nnc(C(F)(F)F)s1)c1ccccc1` is 1.78 µM (active); for `O=C(N/N=C/c1ccc([N+](=O)[O-])o1)c1ccc2c(c1)OCO2` it is 14.1 µM (active). The same measure, in the same setting: the figure for `Cn1cc(SCC(=O)Nc2nc3ccccc3s2)c2ccccc21` is 3.16 µM (active); for `Cc1cnc(NC(=O)C2CC(=O)N(c3cccc(Cl)c3)C2)s1` (stereo not drawn) it is 0.112 µM (active); for `COc1ccccc1CNc1nc(NCc2cccc(OC)c2OC)c2sccc2n1` it is 25.1 µM (active).

As for `COc1ccc(NC(=O)c2cc(-c3cc(Cl)ccc3OC)n[nH]2)cc1OC`, the Potency was 0.631 µM (active). On the same count and under the same terms, the result for `COc1cc(C(=O)NC(=S)NNC(=O)c2cnccn2)cc(OC)c1OC` reads 12.6 µM (active).

With `COc1cccc(C(=O)Nc2nc(-c3ccc(S(=O)(=O)N4CCOCC4)cc3)cs2)c1`, the Potency was 1.58 µM (active). The same measure, in the same setting: the figure for `Cn1nnnc1Sc1ncnc2scc(-c3ccsc3)c12` is 14.1 µM (active); for `O=c1c2c(nc3c(-c4ccc(Cl)cc4)c[nH]n13)CCCC2` it is 1.26 µM (active); for `Oc1ccc(C[C@@H]2CNCCN2CCc2cc(C(F)(F)F)cc(C(F)(F)F)c2)cc1` it is 3.16 µM (active). With `O=C(OCCN1C(=O)c2cccc3c(N4CCOCC4)ccc(c23)C1=O)c1ccccc1Cl`, the Potency is 5.01 µM (active). On the same count and under the same terms, the result for `CCC(=O)NC(c1ccco1)c1cc(Br)c2cccnc2c1O` (stereo not drawn) reads 11.2 µM (active); that for `CCc1nc2ccc(C(=O)Nc3cc(-c4ccccc4)ccc3OC)cn2c1N(CC)CC(=O)N(C)C`, 28.2 µM (active); that for `CC(C)(CO)NCc1c(OCc2ccc(Cl)cc2)ccc2ccccc12`, 14.1 µM (active).

Turning to `CC(O)(c1ccccc1)c1nc(-c2ccncc2)cs1` (stereo not drawn), the “activity change, negative = inhibition” value was 7.8% (inactive). For the compound `C(=N\NC(=Nc1ccccc1)c1ccccn1)/c1ccccn1`, the “activity change, negative = inhibition” value was 0.998% [at 57.5 µM] (inactive).

Consider `COc1ccc(N(C(=O)c2snc(C(N)=O)c2N)C(C(=O)NCc2ccc(F)cc2)c2ccc(O)cc2)cc1` (stereo not drawn), for which the “activity change, negative = inhibition” value was -19.9% [at 57.5 µM] (inactive). With `Cc1cc2nc(-c3nnnn3Cc3ccccc3)c(=O)[nH]c2cc1C`, the “activity change, negative = inhibition” value is -0.827% (inactive). On to `NS(=O)(=O)c1ccc(Sc2nc3ccccc3s2)c([N+](=O)[O-])c1`, for which the Potency is 2.24 µM (active). As for `CC(=O)N1CCN(c2ccc(Oc3ccc([N+](=O)[O-])c(C(F)(F)F)c3)cc2)CC1`, the Potency is 11.2 µM (active). The same measure, in the same setting: the result for `CC(C)(C)c1ccc(OCCCC(=O)NNC(=O)c2ccccc2O)cc1` reads 25.1 µM (active); that for `CCn1c(COc2ccccc2C)nnc1SCC(=O)N1CCN(c2ccccc2)CC1`, 14.1 µM (active).

`COc1cc(/C=C/c2ccc3cccc(O)c3n2)cc(OC)c1OC`: the “activity change, negative = inhibition” value was -20.7% [at 57.5 µM] (inactive).

Take `Cn1c(CO)cnc1S(=O)(=O)Cc1ccc([N+](=O)[O-])cc1`: the “activity change, negative = inhibition” value was -3.34% [at 57.5 µM] (inactive).

As for `COc1ccc(CC(N)c2csc(NC(=O)c3ccccc3OC)n2)cc1` (stereo not drawn), the “activity change, negative = inhibition” value was -21.7% [at 57.5 µM] (inactive). On to `CC(=O)NC(c1cccc([N+](=O)[O-])c1)c1ccc2cccnc2c1O` (stereo not drawn), for which the Potency is 0.562 µM (active).
